Measurements as given in PubChem BioAssay AID602393 (Broad Institute, 2012).
Hit rate of the full screen: of about 350,000 compounds, about 7,000 (2%) were called active. Many of the other results were omitted from the sample, so actives are more common in it than they were. A number with no mark means an inactive call. No stated cut-off is given here; in the data, active means activation above about 40%; inconclusive means no clear call, values can overlap the other calls; inactive means below that.

Experiment: raisers of Bmi1 knock-in reporter signal – mouse ES cells, Bmi1 luciferase knock-in, single point, esBAF inhibitor project, primary screen (AID 602393);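 further: 0% = median of the plate's neutral control wells and 100% = double that signal; a rise in the Bmi1 reporter signal indicates esBAF inhibition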
Conditions: 24 h, at 12.5 µM, active compounds read high, 100% = twice the neutral-well signal
In the case of `CO[C@@H]1CN(C)C(=O)c2cc(NC(=O)C3CC3)ccc2OC[C@@H](C)N(C(=O)c2ccccc2F)C[C@@H]1C`, the reporter increase is reported as -20.7%.
In the case of `Cc1nc2ccccc2c(=O)n1NC(=O)c1ccc(Cl)c([N+](=O)[O-])c1`, the reporter increase is reported as 3.65%.
`O=C(CSc1nc2ccccc2o1)N/N=C/c1ccccc1C(=O)O` showed a reporter increase of 28.5%.
With `CN(C(=O)COC(=O)c1cc(=O)[nH]c2ccccc12)C1CCCCC1` the reporter increase was 59.3% (active).
With `C[C@@H]1CN([C@@H](C)CO)C(=O)c2cc(NS(=O)(=O)c3ccccc3)ccc2O[C@@H](C)CCCCO[C@@H]1CN(C)S(=O)(=O)c1cccs1` the reporter increase was 6.97%.
For `CCCCSc1nc2ccccc2[nH]1`, the reporter increase was 56.3% (active).
With `C/C=C/c1ccc([C@H]2[C@@H](CO)N(C(C)=O)[C@H]2CN(C)S(C)(=O)=O)cc1` the reporter increase was -4.53%.
Compound `COc1ccc(NC(=O)Nc2cccc3c2O[C@H](CN(C)Cc2ccc(Cl)c(Cl)c2)[C@H](C)CN([C@@H](C)CO)C3=O)cc1` has a reporter increase of 4.75%.
Compound `C[C@H](NC(=O)C[C@@H]1CC[C@@H]2[C@H](COC[C@@H](O)CN2C(=O)Nc2cc(Cl)cc(Cl)c2)O1)c1ccccc1` has a reporter increase of -3.61%.
For `CC(C)NC(=O)N(C)C[C@@H]1Oc2cc(C#C[C@H](C)O)ccc2S(=O)(=O)N([C@@H](C)CO)C[C@H]1C`, the reporter increase was 0.093%.
With `CCCNC(=O)N(C)C[C@H]1Oc2cc(-c3ccncc3)ccc2S(=O)(=O)N([C@H](C)CO)C[C@@H]1C` the reporter increase was 6.74%.
Compound `CC(C)NC(=O)N(C)C[C@H]1OCCCC[C@H](C)Oc2ccc(NC(=O)Nc3ccc4c(c3)OCO4)cc2C(=O)N([C@H](C)CO)C[C@@H]1C` has a reporter increase of 4.2%.
In the case of `CO[C@@H](CN(C)S(=O)(=O)c1cccc(Cl)c1)[C@H](C)CN([C@H](C)CO)S(=O)(=O)c1cccc(Cl)c1`, the reporter increase is reported as 6.95%.
Work on `C[C@@H]1CN([C@H](C)CO)C(=O)c2cc(NC(=O)Cc3ccccc3)ccc2O[C@@H](C)CCCCO[C@H]1CN(C)C(=O)Cc1ccccc1` yielded a reporter increase of 4.79%.
Compound `COc1ccccc1-c1ccc2c(c1)O[C@H](CN(C)C(=O)c1cccnc1)[C@@H](C)CN([C@H](C)CO)S2(=O)=O` has a reporter increase of 0.986%.
In the case of `Cc1nonc1NC(=O)CSc1nc2ccccc2cc1C#N`, the reporter increase is reported as 36.1%.
`C[C@H](O)C#Cc1cnc2c(c1)C(=O)N([C@@H](C)CO)C[C@H](C)[C@H](CN(C)C(=O)c1ccccc1)O2` showed a reporter increase of -2.39%.
With `O=C(Nc1ccccc1)Nc1ccc2c(c1)[C@@H]1C[C@@H](CC(=O)N3CCCCC3)O[C@H](CO)[C@@H]1O2` the reporter increase was -0.639%.
With `COc1ccccc1OCCCC(=O)Nc1ccc2c(c1)OCCO2` the reporter increase was 4.46%.
With `CCCOc1cccc(C(=O)Nc2nnn(CCC)n2)c1` the reporter increase was 52.7% (active).
Compound `COC(=O)/C=C/C(=O)NCc1ccco1` has a reporter increase of 8.72%.
With `CSc1ccccc1NC(=O)c1cc(C2CC2)on1` the reporter increase was 53.9% (active).
For `C[C@H](CO)N1C[C@H](C)[C@@H](CN(C)C)Oc2cc(C#Cc3ccccc3)ccc2S1(=O)=O`, the reporter increase was -3.93%.
In the case of `COC(=O)c1ccc(Nc2ncnc3sccc23)cc1`, the reporter increase is reported as 41.7% (active).
Compound `C[C@@H]1CN([C@@H](C)CO)S(=O)(=O)c2ccc(-c3cncnc3)cc2O[C@@H]1CN(C)C(=O)C1CC1` has a reporter increase of -3.14%.
With `O=S(=O)(Nc1ccc2cn[nH]c2c1)c1ccccc1` the reporter increase was -0.15%.
For `C[C@@H]1CN([C@@H](C)CO)C(=O)c2cc(NC(=O)Nc3ccc4c(c3)OCO4)ccc2O[C@@H](C)CCCCO[C@@H]1CN(C)C(=O)Nc1ccc2c(c1)OCO2`, the reporter increase was 64.3% (active).
In the case of `Cc1cccc(N(CC(=O)N2CCOCC2)S(C)(=O)=O)c1`, the reporter increase is reported as 0.817%.
With `CO[C@H]1CN(C)C(=O)c2ccc(NC(=O)C3CCCC3)cc2OC[C@@H](C)NC[C@@H]1C` the reporter increase was 0.309%.
`C[C@H](CO)N1C[C@H](C)[C@@H](CN(C)S(=O)(=O)c2ccc(Cl)cc2)Oc2ccc(NS(C)(=O)=O)cc2CC1=O` gave a reporter increase of -2.32%.
For `COCC(=O)Nc1ccc2c(c1)C(=O)N(C)C[C@H](OC)[C@@H](C)CN(CC1CC1)[C@@H](C)CO2`, the reporter increase was -0.99%.
Compound `CCC(=O)N(C)C[C@@H]1Oc2cc(C#CC(C)(C)O)ccc2S(=O)(=O)N([C@@H](C)CO)C[C@@H]1C` has a reporter increase of 1.13%.
For `CC(C)C#Cc1cnc2c(c1)C(=O)N([C@@H](C)CO)C[C@@H](C)[C@@H](CN(C)C(=O)c1cccc(F)c1)O2`, the reporter increase was 4.18%.
Work on `CCCNC(=O)C[C@H]1C[C@@H]2c3cc(NC(=O)C4CCOCC4)ccc3O[C@@H]2[C@H](CO)O1` yielded a reporter increase of -3.13%.
For `Cc1cc(C(=O)NCCc2ccc(Cl)cc2)c(C)o1`, the reporter increase was 55.1% (active).
Work on `COCC(=O)Nc1ccc2c(c1)OC[C@H](C)N(Cc1ccccc1OC)C[C@@H](C)[C@@H](OC)CN(C)C2=O` yielded a reporter increase of 0.256%.
Work on `Cc1noc(C)c1S(=O)(=O)N(C)C[C@H]1OCCCC[C@H](C)Oc2ccc(NS(=O)(=O)c3ccccc3)cc2C(=O)N([C@H](C)CO)C[C@@H]1C` yielded a reporter increase of -1.33%.
Compound `O=C(C[C@@H]1CC[C@H]2[C@@H](COC[C@H](O)CN2C(=O)Nc2ccccc2)O1)NCc1ccccc1F` has a reporter increase of 4.71%.
With `CCc1ccc(C(=O)COC(=O)c2ccco2)cc1` the reporter increase was 13.9%.
`Cc1ccc(CC2CC(=O)N(c3ccc4c(c3)OCCO4)C2=O)cc1` (stereo not drawn) gave a reporter increase of 11.3%.
Compound `N/C(=N\OC(=O)c1ccc2c(c1)OCO2)c1ccc(Br)cc1` has a reporter increase of 18.6%.
`Cc1cc(-n2nc(C)cc2C)n2ncc(-c3ccccc3)c2n1` gave a reporter increase of 28.6%.
In the case of `O=C(Nc1ccncc1)c1cc2ccccc2o1`, the reporter increase is reported as 75.6% (active).
Work on `CC(C)CC#Cc1cnc2c(c1)C(=O)N([C@H](C)CO)C[C@H](C)[C@@H](CN(C)Cc1ccccc1C(=O)O)O2` yielded a reporter increase of -5.98%.
`Cc1ccc(S(=O)(=O)/N=C(/Nc2ccc3[nH]c(=O)[nH]c3c2)c2ccccc2)cc1` showed a reporter increase of 3.61%.
For `Cc1ccc(-c2cc(=O)c3ccc(F)cc3[nH]2)cc1`, the reporter increase was 47.2% (active).
Work on `C[C@@H]1CCCCO[C@H](CN(C)C)[C@H](C)CN([C@@H](C)CO)C(=O)c2cc(NS(=O)(=O)c3ccccc3)ccc2O1` yielded a reporter increase of -0.305%.
`C[C@H](CO)N1C[C@H](C)[C@@H](CN(C)S(=O)(=O)c2ccc(F)cc2)Oc2ccc(NC(=O)CCCCCC(=O)Nc3ccccc3N)cc2CC1=O` showed a reporter increase of 1.27%.
With `Cn1c(SCc2nc3ccccc3s2)nnc1-c1ccc2c(c1)OCO2` the reporter increase was 66.4% (active).
For `Clc1ccccc1SCc1nc2ccccc2[nH]1`, the reporter increase was 53% (active).
For `CC1CCN(C(=O)c2ccc3c(=O)n4c(nc3c2)CCCCC4)CC1`, the reporter increase was 10.6%.
`C[C@H]1CN([C@@H](C)CO)C(=O)Cc2cc(NC(=O)Nc3ccc(F)cc3)ccc2O[C@H]1CN(C)S(=O)(=O)c1ccc(F)cc1` showed a reporter increase of 1.01%.
For `CCOC(=O)N1CCC(NC(=O)CCc2ccccc2)CC1`, the reporter increase was -4.64%.
